Consider 35 molecules from PubChem BioAssay (NCATS).

Structures are written as SMILES. Records with an inconclusive call do not appear. Activity calls are given as the source filed them. Calls follow the shape of the dose curve; as a rule, active = well fitted curve in the direction sought with a large enough effect in the repeat runs; inconclusive = weak or mixed curves; inactive = no such curve, though single readings can be large; an effect the other way counts as inactive or inconclusive.

Experiment [1] concerns the target Cytochrome P450 2D6 (Homo sapiens) (UniProt P10635). Nature of the experiment: Cytochrome P450 family 2 subfamily D member 6 (CYP2D6) small molecule antagonists: luciferase biochemical (cell-free) qHTS assay (AID 1645840). As to conditions: P450-Glo CYP2D6 enzyme, luciferin luminescence, 1 h; series mostly up to 57.4 µM. The gist of the method: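 P450-Glo CYP2D6 system: proluciferin substrate converted by enzyme to luciferin, read by luminescence proportional to activity. Enzyme-substrate mix with compound 10 min at room temperature, then NADPH regeneration 1 h before detection reagent.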
(In general: qHTS replaces the single test concentration by a dilution series.)

The target of experiment [2] is Cytochrome P450 2C9 (Homo sapiens) (UniProt P11712). Nature of the experiment: Cytochrome P450 family 2 subfamily C member 9 (CYP2C9) small molecule antagonists: luciferase biochemical (cell-free) qHTS assay (AID 1645842). As to conditions: P450-Glo CYP2C9 enzyme assay, luciferin luminescence; series mostly up to 57.4 µM. The gist of the method: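 P450-Glo CYP2C9 system: proluciferin substrate with enzyme in mix containing 0.4% BSA, 10 min at room temperature, then NADPH regeneration solution added and incubated 1 h at 37C. Detection reagent stopped reaction; luminescence read after 20 min as RLU.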
Also: nearly all actives have a fitted effect of over 55% in size.
Potency is read from the fitted curve at half-maximal effect.

Cytochrome P450 2D6 (Homo sapiens), sequence (P10635 whole entry, looked up): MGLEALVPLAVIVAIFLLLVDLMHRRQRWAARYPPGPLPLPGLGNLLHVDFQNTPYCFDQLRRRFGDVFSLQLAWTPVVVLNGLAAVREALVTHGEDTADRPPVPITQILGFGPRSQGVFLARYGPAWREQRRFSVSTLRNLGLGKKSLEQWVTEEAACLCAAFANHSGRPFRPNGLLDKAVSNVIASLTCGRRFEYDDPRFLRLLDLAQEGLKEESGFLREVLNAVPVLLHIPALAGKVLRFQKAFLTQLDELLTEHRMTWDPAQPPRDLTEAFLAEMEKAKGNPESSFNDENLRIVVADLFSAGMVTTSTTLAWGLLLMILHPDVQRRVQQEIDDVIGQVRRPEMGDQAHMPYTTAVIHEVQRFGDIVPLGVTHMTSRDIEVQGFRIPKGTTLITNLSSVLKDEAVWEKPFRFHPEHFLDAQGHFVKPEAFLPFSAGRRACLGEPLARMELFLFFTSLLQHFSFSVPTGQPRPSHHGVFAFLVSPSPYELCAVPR
Cytochrome P450 2C9 (Homo sapiens), sequence (P11712 whole entry, looked up): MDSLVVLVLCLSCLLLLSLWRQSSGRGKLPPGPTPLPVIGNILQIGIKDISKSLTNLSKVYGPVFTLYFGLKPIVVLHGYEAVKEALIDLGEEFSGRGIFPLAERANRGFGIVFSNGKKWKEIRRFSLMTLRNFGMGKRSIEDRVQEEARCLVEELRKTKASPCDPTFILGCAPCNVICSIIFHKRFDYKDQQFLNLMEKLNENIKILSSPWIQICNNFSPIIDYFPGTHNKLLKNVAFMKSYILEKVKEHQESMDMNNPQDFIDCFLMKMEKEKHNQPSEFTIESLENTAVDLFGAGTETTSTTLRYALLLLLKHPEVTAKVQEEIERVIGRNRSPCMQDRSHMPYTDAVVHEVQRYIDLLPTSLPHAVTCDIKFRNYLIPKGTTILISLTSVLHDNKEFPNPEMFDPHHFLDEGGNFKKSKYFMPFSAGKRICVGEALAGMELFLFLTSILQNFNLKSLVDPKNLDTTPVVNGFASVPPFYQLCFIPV

For `Cc1cc2c(N3CCCC3)nc(N3CCCC3)nc2n1C`, the Potency in experiment [1] was 3.01 µM (active); in experiment [2], 15.1 µM (active).
Taken in the same sequence, the figures for `O=C(O)c1ccc(S(=O)(=O)N(Cc2ccc(OC(F)(F)F)cc2)c2ncc(C(F)(F)F)cc2Cl)cc1` were “inactive” and 23.9 µM (active).
Taken in the same sequence, the figures for `CN(C)[C@@H]1CCc2[nH]c3ccc(NC(=O)c4ccc(F)cc4)cc3c2C1` were “inactive” and “inactive”.
The like results for `COc1ccc(-c2cc3onc(-c4ccncc4)c3c(=O)n2C)cc1` were, in that order, 9.52 µM (active) and 0.952 µM (active).
With `N#Cc1ccc(COc2ccc(-c3cccc4nc(NC(=O)C5CC5)nn34)cc2)cn1`, the Potency entry in experiment [1] was “inactive”. Further, in experiment [2], the Potency was 10.7 µM (active).
Taken in the same sequence, the figures for `COc1ccc(CN2CCN(C(=O)CCNC(=O)c3ccc(C(C)(C)C)cc3)CC2)cc1` were 15.1 µM (active) and 8.49 µM (active).
The like results for `COc1ccc(OC)c(-c2ccc(NC(=O)c3ccncc3F)cc2)c1` were, in that order, “inactive” and 1.51 µM (active).
The like results for `C=C1CCN([C@H](C)[C@](O)(Cn2cncn2)c2ccc(F)cc2F)CC1` were, in that order, 23.9 µM (active) and 0.477 µM (active).
With `Cc1cc(C(=O)Cn2cc(C#N)ccc2=O)c(C)n1Cc1ccccc1`, the Potency entry in experiment [1] is “inactive”. In experiment [2], the Potency was 16.9 µM (active).
The like results for `CCCCCCCCCCCCCCCC(=O)OC/C=C(C)/C=C/C=C(C)/C=C/C1=C(C)CCCC1(C)C` were, in that order, “inactive” and 13.5 µM (active).
Taken in the same sequence, the figures for `CCn1c(=O)n([C@H]2CCCN(c3nccc(-c4cc5ccccc5o4)n3)C2)c2ccccc21` were “inactive” and 1.69 µM (active).
The like results for `O=C(Nc1ccc(Cl)cc1)Nc1cccc(-c2cccc(N3CCCC3)n2)c1` were, in that order, 6.74 µM (active) and 9.52 µM (active).
For the molecule `COc1cc(C(=O)NC(=S)Nc2cccc(NC(=O)c3ccccc3)c2)cc(OC)c1OC`, in experiment [1], the Potency result was “inactive”. Besides, the Potency in experiment [2] is 3.79 µM (active).
Taken in the same sequence, the figures for `CCOC(=O)[C@H](CCc1ccccc1)N[C@H]1CCCN2CCC[C@@H](C(=O)O)N2C1=O` were “inactive” and “inactive”.
As for `CCCCC(=O)O`, the Potency result in experiment [1] and in experiment [2] was “inactive” in each case.
`C=CCCN1CCC2(CC1)CN(C(=O)c1c(F)cccc1F)c1ccc(Cl)cc12`: the Potency in experiment [1] is 0.019 µM (active); in experiment [2], 13.5 µM (active).
Taken in the same sequence, the figures for `Cc1[nH]cnc1C[C@H]1CCc2c(C)c3ccccc3n2C1=O` were 0.301 µM (active) and 0.19 µM (active).
As to `C=Cc1ccccc1`, the Potency result in experiment [1] and in experiment [2] was “inactive” throughout.
Take `O=C(N[C@H](Cc1cscn1)C(=O)N[C@@H](CC1CCCCC1)[C@@H](O)[C@@H](O)C1CC1)c1nc2ccccc2[nH]1`: the Potency in experiment [1] was 19 µM (active); in experiment [2], 1.34 µM (active).
For `O=C(N[C@H]1CCN(C(=O)c2cc(C(F)(F)F)cc(C(F)(F)F)c2)[C@H](Cc2ccc(Cl)cc2)C1)c1ccnc2ccccc12`, the Potency result in experiment [1] was “inactive”. For the same molecule, the Potency in experiment [2] is 10.7 µM (active).
Taken in the same sequence, the figures for `O=C(NCCN1CCN(c2cccc3ccc(O)cc23)CC1)c1ccc(F)cc1` were 0.0425 µM (active) and 0.601 µM (active).
Taken in the same sequence, the figures for `NC(=O)c1nc(Nc2ccccc2)sc1NC(=O)C1CCCCC1` were “inactive” and 0.601 µM (active).
The like results for `O=C(Nc1ccccc1)N1CCC(Cc2cnc3ccccc3c2)CC1` were, in that order, 26.8 µM (active) and 12 µM (active).
As to `O=C(c1ccc(Cl)cc1)N1CCN(c2ccnc3cc(Cl)ccc23)CC1`, the Potency in experiment [1] and in experiment [2] was 8.49 µM (active) throughout.
With `CCC(=O)Oc1ccc2c(c1)CC[C@@H]1[C@@H]2CC[C@]2(C)[C@@H](OC(=O)CC)CC[C@@H]12`, the Potency entry in experiment [1] was “inactive”. For the same molecule, in experiment [2], the Potency is 15.1 µM (active).
Consider `CC[C@H](C(=O)Nc1ccccc1N1CCCC1)c1ccccc1`, for which the Potency in experiment [1] was 9.52 µM (active); in experiment [2], 7.56 µM (active).
For `O=C(NCCN1CCC(n2c(=O)[nH]c3ccccc32)CC1)c1cc2cc(F)ccc2[nH]1`, the values for the Potency in experiment [1] and in experiment [2] were 15.1 µM (active) and 3.38 µM (active), respectively.
Taken in the same sequence, the figures for `O=C(OCCO)c1ccccc1O` were “inactive” and “inactive”.
As to `CCCCCCCCCC(=O)O`, the Potency result in experiment [1] and in experiment [2] was “inactive” in each case.
Take `CN1CC(O)c2cc(N=NC(N)=O)c(O)cc21` (stereo not given): the Potency entry in experiment [1] and in experiment [2] was “inactive” in each case.
In the case of `COc1cc(-c2nc(N[C@H](CO)Cc3ccccc3)ccc2C(=O)NCCOc2ccccc2)cc(OC)c1OC`, the Potency was 12 µM (active) in experiment [1] and 1.51 µM (active) in experiment [2].
Turning to `O=C(COc1ccc(C(=O)c2ccccc2)cc1)NC1CCN(Cc2ccccc2)CC1`, the results for the Potency in experiment [1] and in experiment [2] were 0.338 µM (active) and 4.77 µM (active), respectively.
The like results for `Fc1ccc2c(CCNCc3cccc(OCC(F)(F)C(F)F)c3)c[nH]c2c1` were, in that order, 0.0477 µM (active) and 9.52 µM (active).
The like results for `COc1ccc2c(c1)C(C(=O)N(Cc1ccc(N(C)C)cc1)c1ccc(C(C)C)cc1)CCC2` (stereo not given) were, in that order, “inactive” and 5.35 µM (active).
The like results for `CS(=O)(=O)Nc1ccc2oc3c(OC(F)F)ccc(C(=O)Nc4c(Cl)cncc4Cl)c3c2c1` were, in that order, 12 µM (active) and 3.38 µM (active).
